Test results taken from PubChem BioAssay (NCATS).
Inconclusive results are not listed. Calls of active or inactive are those of the source. Calls come from the whole dose curve; as a rule, active = well fitted inhibition curve with a large enough effect; inconclusive = small, poorly fitted or top-dose-only effect; inactive = flat fitted curve, though single readings scatter.

Assays:
Test in all cases: qHTS profiling for inhibitors of Plasmodium falciparum proliferation (AID 504749);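 note: 0% = DMSO vehicle and full inhibition = artemisinin control; nearly all actives have a fitted effect of over 60% in size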
Settings in all cases: P. falciparum in erythrocytes, SYBR Green DNA, 72 h; series mostly up to 28.7 µM
[1] = tested on: CP203
Outline: (§1)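 Three-day growth assay of blood-stage parasites in erythrocytes (0.3% parasitemia, 2.5% hematocrit) at 37 C, 5% CO2, quantified by SYBR Green DNA staining after overnight detergent lysis.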

[2] = tested on: CP211
Outline: as §1

[3] = tested on: CP215
Outline: as §1

[4] = tested on: CP217
Outline: as §1

[5] = tested on: CP237
Outline: as §1

[6] = tested on: CP238
Outline: as §1

[7] = tested on: CP247
Outline: as §1

[8] = tested on: CP250
Outline: as §1

[9] = tested on: CP252
Outline: as §1

[10] = tested on: CP256
Outline: as §1

[11] = tested on: CP260
Outline: as §1

[12] = tested on: CP262
Outline: as §1

[13] = tested on: CP265
Outline: as §1

[14] = tested on: CP266
Outline: as §1

[15] = tested on: CP268
Outline: as §1

[16] = tested on: CP269
Outline: as §1

[17] = tested on: CP286
Outline: as §1

[18] = tested on: CP291
Outline: as §1

[19] = tested on: CP297
Outline: as §1

[20] = tested on: CP305
Outline: as §1

Nc1nc(N)nc(NC2CC2)n1
inactive: Potency [1] | Potency [2] | Potency [3] | Potency [4] | Potency [5] | Potency [6] | Potency [7] | Potency [8] | Potency [9] | Potency [10] | Potency [11] | Potency [12] | Potency [13] | outcome [14] | Potency [15] | Potency [16] | Potency [17] | Potency [18] | Potency [19] | Potency [20]

CC(C)=CC1C(C(=O)OCN2C(=O)C3=C(CCCC3)C2=O)C1(C)C (stereo unspecified)
inactive: Potency [1] | Potency [2] | Potency [3] | Potency [4] | Potency [5] | Potency [6] | Potency [7] | Potency [8] | Potency [9] | Potency [10] | Potency [11] | Potency [12] | Potency [13] | outcome [14] | Potency [15] | Potency [16] | Potency [17] | Potency [18] | Potency [19] | Potency [20]

COP(=S)(OC)Oc1ccc(SC)c(C)c1
inactive: Potency [1] | Potency [2] | Potency [3] | Potency [4] | Potency [5] | Potency [6] | Potency [7] | Potency [8] | Potency [9] | Potency [10] | Potency [11] | Potency [12] | Potency [13] | outcome [14] | Potency [15] | Potency [16] | Potency [17] | Potency [19] | Potency [20]

CCC1(c2ccccc2)C(=O)N(COC)C(=O)N(COC)C1=O
inactive: Potency [1] | Potency [2] | Potency [3] | Potency [4] | Potency [5] | Potency [6] | Potency [7] | Potency [8] | Potency [9] | Potency [10] | Potency [11] | Potency [12] | Potency [13] | outcome [14] | Potency [15] | Potency [16] | Potency [17] | Potency [18] | Potency [19] | Potency [20]

CCCCC/C=C\C/C=C\C/C=C\C/C=C\CCCC(=O)NCC(=O)O
inactive: activity, negative = inhibition [1] 6.81% [at 2.67 µM] | activity, negative = inhibition [2] 8.66% [at 2.67 µM] | activity, negative = inhibition [3] 4.08% [at 2.67 µM] | activity, negative = inhibition [4] -11% [at 2.67 µM] | activity, negative = inhibition [5] 0.3% [at 2.67 µM] | activity, negative = inhibition [6] -1.95% [at 2.67 µM] | activity, negative = inhibition [7] 9.07% [at 2.67 µM] | activity, negative = inhibition [8] 11.6% [at 2.67 µM] | activity, negative = inhibition [9] -0.781% [at 2.67 µM] | activity, negative = inhibition [10] 0.973% [at 2.67 µM] | activity, negative = inhibition [11] 4.28% [at 2.67 µM] | activity, negative = inhibition [12] 2.09% [at 2.67 µM] | activity, negative = inhibition [13] 2.88% [at 2.67 µM] | activity, negative = inhibition [15] -7.02% [at 2.67 µM] | activity, negative = inhibition [16] 0.824% [at 2.67 µM] | activity, negative = inhibition [17] 0.0979% [at 2.67 µM] | activity, negative = inhibition [18] -4.76% [at 2.67 µM] | activity, negative = inhibition [19] -4.97% [at 2.67 µM] | activity, negative = inhibition [20] 3.97% [at 2.67 µM]

c1ccc2c(c1)sc1ccccc12
inactive: Potency [1] | Potency [2] | Potency [3] | Potency [4] | Potency [5] | Potency [6] | Potency [7] | Potency [8] | Potency [9] | Potency [10] | Potency [11] | Potency [12] | Potency [13] | outcome [14] | Potency [15] | Potency [16] | Potency [17] | Potency [18] | Potency [19] | Potency [20]

Cc1ncsc1CCCl
inactive: Potency [1] | Potency [2] | Potency [3] | Potency [4] | Potency [5] | Potency [6] | Potency [7] | Potency [8] | Potency [9] | Potency [10] | Potency [11] | Potency [12] | Potency [13] | outcome [14] | Potency [15] | Potency [16] | Potency [17] | Potency [19] | Potency [20]

Clc1ccc2c(c1)C(c1ccccc1)=NCc1nncn1-2
inactive: Potency [1] | Potency [2] | Potency [3] | Potency [4] | Potency [5] | Potency [6] | Potency [7] | Potency [8] | Potency [9] | Potency [10] | Potency [11] | Potency [12] | Potency [13] | outcome [14] | Potency [15] | Potency [16] | Potency [17] | Potency [18] | Potency [19] | Potency [20]

O=C1OC(c2ccc(O)c(S(=O)(=O)O)c2)(c2ccc(O)c(S(=O)(=O)O)c2)c2c(Br)c(Br)c(Br)c(Br)c21
inactive: Potency [1] | Potency [2] | Potency [3] | Potency [4] | Potency [5] | Potency [6] | Potency [7] | Potency [8] | Potency [9] | Potency [10] | Potency [11] | Potency [12] | Potency [13] | outcome [14] | Potency [15] | Potency [16] | Potency [17] | Potency [18] | Potency [19] | Potency [20]

Nc1ccccc1C(=O)O
inactive: Potency [1] | Potency [2] | Potency [3] | Potency [4] | Potency [5] | Potency [6] | Potency [7] | Potency [8] | Potency [9] | Potency [10] | Potency [11] | Potency [12] | Potency [13] | Potency [15] | Potency [16] | Potency [17] | Potency [18] | Potency [19] | Potency [20]

CN1C(=O)COc2c(C(=O)NC3CN4CCC3CC4)cc(Cl)cc21 (stereo unspecified)
inactive: Potency [1] | Potency [2] | Potency [3] | Potency [4] | Potency [5] | Potency [6] | Potency [7] | Potency [8] | Potency [9] | Potency [10] | Potency [11] | Potency [12] | Potency [13] | outcome [14] | Potency [15] | Potency [16] | Potency [17] | Potency [18] | Potency [19] | Potency [20]

C[C@]12CC[C@@H]3c4ccc(OC(=O)N(CCCl)CCCl)cc4CC[C@H]3[C@@H]1CC[C@@H]2O
inactive: Potency [1] | Potency [2] | Potency [3] | Potency [4] | Potency [5] | Potency [6] | Potency [7] | Potency [8] | Potency [9] | Potency [10] | Potency [11] | Potency [12] | Potency [13] | outcome [14] | Potency [15] | Potency [16] | Potency [17] | Potency [18] | Potency [19] | Potency [20]
